High-throughput results from PubChem BioAssay.
Rows were chosen to be rich in hits. Some 11% of all compounds tested hit in one or more screens of this group.
ALDH1A1 block: ALDH1A1 (human) enzyme inhibition; P00352; Purified ALDH1A1, NADH fluorescence, propionaldehyde substrate; Potency, µM (series often up to 75.3 µM), without a hit: at the top dose activity, negative = inhibition, usual class: inhibitors; hit rate 7.3% among 220,000; AID 1030;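 also: potency is read from the fitted curve at half-maximal effect; plate controls were no enzyme wells and a reference inhibitor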
HPGD block: HPGD (human) dehydrogenase inhibition; purified HPGD, NADH fluorescence kinetic, PGE2 substrate; Potency, µM, for the others: at the top dose activity change, negative = inhibition, actives largely listed as inhibitors; hit rate 4.3% among 150,000; P15428; also: potency is read from the fitted curve at half-maximal effect
Target sequence (P15428 whole entry, looked up): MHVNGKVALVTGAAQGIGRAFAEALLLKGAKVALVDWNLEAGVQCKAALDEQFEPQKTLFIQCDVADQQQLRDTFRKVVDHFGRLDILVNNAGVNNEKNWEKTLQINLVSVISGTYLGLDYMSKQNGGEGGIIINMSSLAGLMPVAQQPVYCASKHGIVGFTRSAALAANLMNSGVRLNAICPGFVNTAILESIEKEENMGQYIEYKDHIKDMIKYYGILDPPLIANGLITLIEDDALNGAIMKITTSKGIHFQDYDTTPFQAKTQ
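20 nM HPGD preincubated 15 min at room temperature with compound in 50 mM Tris-HCl pH 8, 0.01% Tween 20. Started with 1 mM NAD+ and 30 uM prostaglandin E2; NADH fluorescence (360/450 nm) read 5 times over 30-s intervals, last minus first.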
IMPase inh: IMPase inhibition in cells; CHO-M1 cells, IP1 accumulation, HTRF TR-FRET ratio; 120,000 tested, under 10 active; P97697; inhibition (IP1 accumulation), % at 46.1 µM; AID 901; active = well fitted curve in the direction sought with a large enough effect in the signal ratio, not every such curve was filed as active; inconclusive = small, poorly fitted or top-dose-only effect, or a change in a side signal; inactive = no such curve, though single readings can be large or run the other way; the % refers to the signal ratio;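 also: cells stimulated with carbachol in lithium chloride buffer; plate controls were DMSO basal wells for no effect and reference inhibitor wells for full effect; higher means more IMPase inhibition seen as more IP1 and lower FRET ratio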
Target sequence (P97697 whole entry, looked up): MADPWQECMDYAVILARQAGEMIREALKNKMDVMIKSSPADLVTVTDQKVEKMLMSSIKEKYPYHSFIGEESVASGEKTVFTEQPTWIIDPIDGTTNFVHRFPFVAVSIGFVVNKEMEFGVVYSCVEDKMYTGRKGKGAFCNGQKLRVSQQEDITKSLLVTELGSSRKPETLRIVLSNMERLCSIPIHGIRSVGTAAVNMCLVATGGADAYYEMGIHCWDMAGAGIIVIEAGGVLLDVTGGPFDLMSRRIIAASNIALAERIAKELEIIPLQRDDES
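Cellular IMPase inhibition is scored as a rise in cytosolic IP1, detected by competitive TR-FRET between d2-labelled IP1 and a europium anti-IP1 antibody. M1-expressing CHO cells were stimulated with carbachol for 30 min at 37C, with lithium (50 mM LiCl) present in the buffer.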
PNC assembly inh: blocks assembly of the perinucleolar compartment; PC3M PTB-GFP, PNC prevalence imaging, 16 h; hits give low values; activity change (PNC), negative = inhibition, % at 10 µM; hit rate 3.1% among 140,000; AID 2417;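 active = readout at or below -70, meaning at least 70% loss of cells showing the perinucleolar compartment, a nuclear body marking cancer cells; inconclusive = readout between -30 and a set limit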;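 also: plate controls were DMSO wells for no effect and camptothecin positive control wells for full effect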
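PC3M cells stably expressing PTB-GFP, 750–1000 cells/well, treated 16 h at 37 °C with compound (23 nl of library stock), in duplicate. After paraformaldehyde fixation and Hoechst stain, imaged at 20x; PNC prevalence scored by image analysis.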
ALOX12 inhib: blocks human 12-lipoxygenase activity | AID 1452 | purified 12-hLO, xylenol orange hydroperoxide absorbance | hit rate 0.12% among 150,000 | Potency, µM (titrated, usually from 57.1 µM), for the others: at the top dose activity change, negative = inhibition, usual class: inhibitors | P18054; active = well fitted curve in the direction sought with a large enough effect; inconclusive = small, poorly fitted or top-dose-only effect, or another doubt; inactive = no such curve, though single readings can be large; an effect the other way counts as inactive or inconclusive; also: potency is read from the fitted curve at half-maximal effect; nearly all actives have a fitted effect of over 55% in size
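Hydroperoxide output read as Fe(III)-xylenol orange absorbance, 573-to-405 nm ratio, after 30 min reaction with 40 uM arachidonic acid. Enzyme: 150 nM purified human 12hLO, 15 min compound preincubation; 25 mM Hepes pH 7.0, room temperature.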
IMPase Li inh: membrane-permeable IMPase blocker, potentiated with lithium; AID 1457; CHO-M1 cells, IP1 TR-FRET (IP-One), carbachol + lithium; Potency, µM (series often up to 59.4 µM), inactives show top-dose activity, negative = IMPase inhibition, hits mostly inhibitors; hit rate 0.35% among 210,000; active = well fitted curve in the direction sought with a large enough effect; inconclusive = small, poorly fitted or top-dose-only effect, or another doubt; inactive = no such curve, though single readings can be large; an effect the other way counts as inactive or inconclusive;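 also: IP1 builds up when IMPase is blocked and the TR-FRET signal falls; potency is read from the fitted curve at half-maximal effect; plate controls were basal vehicle for no effect and high inhibitor control for full effect; nearly all actives have a fitted effect of over 50% in size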
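Lithium-sensitised IP1 accumulation assay; M1-expressing CHO cells treated 30 min at 37C with compound. Competitive antibody detection by time-resolved FRET followed a 10 min room-temperature lysis step.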
Active calls of the source: *; ? = inconclusive; · = no result shown; [ ] = another dose, or the depositor's remark. Unless noted, calls follow the shape of the dose curve; as a rule, active = well fitted inhibition curve with a large enough effect (not every such curve was filed as active); inconclusive = small, poorly fitted or top-dose-only effect, or another doubt; inactive = no such curve, though single readings can be large or run the other way. Unless noted, % is scaled to controls: 0 for no effect and ±100 for the full control effect.

SMILES | ALDH1A1 block | HPGD block | IMPase inh | PNC assembly inh | ALOX12 inhib | IMPase Li inh
CCC/C=C(\CCC)C(NC(=O)Oc1ccc(F)cc1)c1ccc(C(=O)OC)cc1 (centres undefined) | 5.1% | -8.2% | · | · | -1.1% | -2.2%
Nc1nc2c(nc(Br)n2C2CC(O)C(CO)O2)c(=O)[nH]1 (centres undefined) | 5.4% | -5.0% | · | · | 1.8% | -5.9%
O=C1CC(SCc2nc3ccccc3[nH]2)C(=O)N1c1ccc(F)c(Cl)c1 (centres undefined) | 5.01µM* | 22.4µM* | 1.2 | 12.6 | -7.6% | -14.5%[38.3 µM]
CCCCC(c1nnnn1C1CCCC1)N1CCN(C(=O)c2ccco2)CC1 (centres undefined) | 11.2µM* | -6.4% | -1.2 | ? | -4.3% | 19.7%[38.3 µM]
O=C(COC(=O)CCSc1ccccc1)NCc1ccccc1Cl | 7.0% | 17.8µM* | 14.8 | 29.2 | 3.1% | -2.6%
Cc1cc(C(=O)OCC(=O)c2ccc(Cl)c([N+](=O)[O-])c2)c2cccc(C)c2n1 | 12.6µM* | -18.1% | · | 17.6 | 1.6% | 3.8%
Cc1ccc(Nc2nnc(-c3ccc4c(c3)OCO4)o2)c(C)c1 | 18.9µM* | ? | · | · | -13.1%[11.4 µM] | 3.0%
COc1ccc(NC(=S)NNC(=O)c2ccc(S(=O)(=O)N3CCOCC3)cc2)cc1 | ? | · | · | · | · | 5.3%
Cc1ccccc1-n1nnnc1SC1CCOC1=O (centres undefined) | 11.2µM* | -11.5% | 2.2 | -19.1 | 0.7% | -5.7%[38.3 µM]
O=C(CCCSc1ccccc1)Nc1nc(-c2ccccn2)cs1 | ? | ? | 1.6 | -13.2 | 2.6% | 23.0%[38.3 µM]
CCOC(=O)c1c(NC(=O)COc2ccc(Cl)cc2Cl)sc2c1CCCCC2 | · | · | 1.3 | · | · | ·
COC(=O)c1ccc(/C=C2\N=C(SC)SC2=O)cc1 | ? | · | -5.9 | 23.6 | 5.8% | ·
COC(=O)[C@H](Cc1ccccc1)NC(=O)O[C@@H]1C(=O)c2cc(OC)ccc2O[C@H]1c1cccc(OC)c1 | 20µM* | -19.6% | · | · | · | -12.9%
COc1ccccc1N1CCN(C(=O)c2cc(-c3cccc(Cl)c3)on2)CC1 | 20µM* | -14.9% | ? | -25.0 | -5.2% | -8.9%[38.3 µM]
COc1ccc(CN=Cc2[nH]c3ccc(Br)c(Cl)c3c2O)cc1 | 3.98µM* | ? | 1.4[1.84 µM] | ? | -17.1% | 1.3%[38.3 µM]
COC(=O)c1ccccc1NC(=O)CSc1nc(-c2ccccc2)cc(C(F)(F)F)n1 | · | · | -4.1 | · | · | ·
CCN1CCN(CC(=O)N2N=C(c3cccs3)CC2c2ccc(C)cc2)C(=O)C1=O (centres undefined) | -0.8% | · | · | · | · | 5.1%
CC(Oc1ccc(O)cc1)(P(=O)(O)O)P(=O)(O)O | 0.5% | 1.1% | -1.1 | · | -16.2% | 3.7%
Cc1ccc2c(C)nc(Nc3nc(CSc4nnnn4-c4ccccc4)cc(=O)[nH]3)nc2c1 | 3.98µM* | -23.7% | -5.0 | ? | 1.8% | -12.9%
COc1ccc(C(=O)Cn2c(NCCO)nc3ccccc32)cc1 | 1.0% | · | · | · | · | 7.1%
O=C(c1ccc(S(=O)(=O)Cc2ccccc2Cl)c([N+](=O)[O-])c1)N1CCN(c2ccccn2)CC1 | 17.8µM* | · | · | · | · | 5.3%
CCCCCCCCCCCCCCCCCCOC[C@H](COP(=O)([O-])OCC[N+](C)(C)C)OC(C)=O | 8.6% | -3.8% | · | · | -9.9% | -3.4%
CC(=O)NS(=O)(=O)c1ccc(NC(=O)/C=C/c2ccc(C)o2)cc1 | 12.6µM* | · | · | · | · | 9.5%
CCn1c(=O)n(CCOC)c(=O)c2c3c(sc21)CCCC3 | -9.7% | -12.8% | -5.0 | 1.7 | -2.9% | 0.8%
S=c1nc[nH]c2c1ncn2C1CCCO1 (centres undefined) | 12.6µM* | · | · | · | · | ·
